For the assay, the target named is PAS domain-containing serine/threonine-protein kinase (Homo sapiens) (UniProt Q96RG2). Conditions: at 1 µM.
Chain of PAS domain-containing serine/threonine-protein kinase (Homo sapiens) (Q96RG2 whole entry, the tested form may be a part): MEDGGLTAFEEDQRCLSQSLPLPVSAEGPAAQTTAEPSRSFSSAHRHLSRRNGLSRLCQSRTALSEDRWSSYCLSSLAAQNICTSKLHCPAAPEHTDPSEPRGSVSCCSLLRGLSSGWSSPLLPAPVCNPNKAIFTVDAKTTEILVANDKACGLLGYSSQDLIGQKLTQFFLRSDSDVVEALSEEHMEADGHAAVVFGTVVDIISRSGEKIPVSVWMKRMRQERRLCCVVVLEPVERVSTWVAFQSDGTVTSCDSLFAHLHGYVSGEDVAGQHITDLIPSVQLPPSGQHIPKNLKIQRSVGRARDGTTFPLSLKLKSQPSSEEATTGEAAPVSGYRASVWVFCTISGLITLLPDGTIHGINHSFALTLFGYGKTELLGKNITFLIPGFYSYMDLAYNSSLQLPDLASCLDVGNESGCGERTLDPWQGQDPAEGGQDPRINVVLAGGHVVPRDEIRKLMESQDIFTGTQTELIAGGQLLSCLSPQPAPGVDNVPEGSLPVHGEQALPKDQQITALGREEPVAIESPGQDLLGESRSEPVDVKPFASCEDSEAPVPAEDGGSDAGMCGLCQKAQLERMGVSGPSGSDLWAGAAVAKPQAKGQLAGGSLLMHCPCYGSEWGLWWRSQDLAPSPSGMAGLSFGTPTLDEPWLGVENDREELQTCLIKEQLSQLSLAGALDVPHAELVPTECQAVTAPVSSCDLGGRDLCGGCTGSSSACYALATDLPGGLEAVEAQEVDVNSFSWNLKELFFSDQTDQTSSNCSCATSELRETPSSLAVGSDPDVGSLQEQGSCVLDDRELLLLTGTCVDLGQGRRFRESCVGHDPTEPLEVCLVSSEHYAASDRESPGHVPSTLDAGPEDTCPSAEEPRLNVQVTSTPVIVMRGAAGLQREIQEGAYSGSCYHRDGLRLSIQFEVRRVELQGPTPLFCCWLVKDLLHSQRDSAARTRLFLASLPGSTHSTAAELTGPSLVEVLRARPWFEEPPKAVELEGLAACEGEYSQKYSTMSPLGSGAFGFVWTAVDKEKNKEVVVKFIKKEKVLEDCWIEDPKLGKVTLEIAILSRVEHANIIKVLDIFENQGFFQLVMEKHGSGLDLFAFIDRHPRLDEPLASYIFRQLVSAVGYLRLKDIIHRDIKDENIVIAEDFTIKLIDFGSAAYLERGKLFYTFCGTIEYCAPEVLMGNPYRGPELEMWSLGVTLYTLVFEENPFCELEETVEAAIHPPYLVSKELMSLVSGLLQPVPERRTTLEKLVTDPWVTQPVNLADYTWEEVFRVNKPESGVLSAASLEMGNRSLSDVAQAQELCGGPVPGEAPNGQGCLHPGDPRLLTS
What is called residual activity is the signal under treatment as a percentage of the control signal. On to `O=S(=O)(c1cccc2cnccc12)N1CCCNCC1`, for which the residual activity amounted to 83%. Take `Cn1cc(/C=C2\C(=O)Nc3ccc(S(N)(=O)=O)cc32)c2ccccc21`: the residual activity amounted to 97%. On to `CC(=O)c1ccc(N2CCOCC2)cc1O`, for which the residual activity came out at 127%.

`CCN(CC)C(=O)c1ccc(Nc2nc(OCC3CCCCC3)c3nc[nH]c3n2)cc1`: the residual activity was 135%. The figure for `Cn1c2ccccc2c2c3c(c4c5ccccc5n(CCC#N)c4c21)CNC3=O` is 93%; for `O=C1Nc2ccccc2/C1=C1/Nc2ccccc2/C1=N\OCCC(O)CO` (centres undefined) it is 140%. As to `CN(C)c1ccc(/C=C2\C(=O)Nc3ccccc32)cc1`, the residual activity came out at 86%. The figure for `COc1cc2ncnc(Nc3ccc(Oc4ccccc4)cc3)c2cc1OC` is 98%; for `COc1ccc(OC)c2c(=S)c3ccccc3[nH]c12` it is 108%.

With `O=c1c2ccccc2[nH]c(=S)n1CCN1CCC(=C(c2ccc(F)cc2)c2ccc(F)cc2)CC1`, the residual activity was found to be 85%. On to `O=C1C(Cl)=C(N2C(=O)CCC2=O)C(=O)c2ccccc21`, for which the residual activity stood at 100%. As for `CC(C)n1cnc2c(NCc3ccccc3)nc(NCCCO)nc21`, the residual activity is 131%. For `O=C1Nc2cc(Br)ccc2/C1=C1/Nc2ccccc2/C1=N\O`, the residual activity is 94%. For the molecule `CCOC(=O)c1c(C)[nH]c(/C=C2\C(=O)Nc3ccccc32)c1C`, the residual activity was 93%. The result for `COc1ccc(-c2cnc3c(-c4ccsc4)cnn3c2)cc1` reads 138%; that for `O=C1Nc2ccc(Cl)cc2/C1=C/c1cc(Cl)c(O)c(Cl)c1`, 111%. Regarding `O=C(CCCc1ccc(-c2ccccc2F)cc1)Nc1ccc(O)cc1`, the residual activity was 102%. The result for `COc1ccc(Cl)cc1NC(=O)Nc1cc(C)nc2ccccc12` reads 98%; that for `CO[C@H]1[C@@H](OC)C[C@H](C)[C@@H](OC)C2=CC(=O)C=C(NC(=O)/C(C)=C/C=C/[C@H](OC)[C@@H](OC(N)=O)/C(C)=C/[C@@H]1C)C2=O`, 125%.

For the origin of these results see ChEMBL document CHEMBL2218924, “A broad activity screen in support of a chemogenomic map for kinase signalling research and drug discovery” (Biochem J, 2013).
